A short description of assay [1]: growth inhibition of DIPG glioma cells, dose response, cell-based, SU-DIPG-XVII, MIPE5.0, CellTiter-Glo, qHTS (AID 1347060).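 As to AC50: cells exposed to compound for 48 hours before viability readout.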 The note with it: SU-DIPG-XVII viability, CellTiter-Glo ATP luminescence. In general terms: ATP-based viability assays read luminescence as a measure of living cells.
Assay [2] is described as follows: growth inhibition of DIPG glioma cells, dose response, cell-based, JHH-DIPG-1, MIPE4.0, CellTiter-Glo, qHTS (AID 1347062; cut-off not given, nearly all actives have AC50 up to about 27 µM;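 as to AC50: cells exposed to compound for two days before readout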). To be noted: JHH-DIPG-1 viability, CellTiter-Glo ATP luminescence.
The nature of assay [3]: growth inhibition of DIPG glioma cells, dose response, cell-based, SU-DIPG-XIII, MIPE5.0, CellTiter-Glo, qHTS (AID 1347064; cut-off not given, nearly all actives have AC50 up to about 23 µM;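 as to AC50: cells exposed to compound for 48 hours before the viability read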). The note with it: SU-DIPG-XIII viability, CellTiter-Glo ATP luminescence.
Assay [4] can be described thus: viability loss in pontine glioma line – cell-based, SU-DIPG-XXV, MIPE5.0, CellTiter-Glo, qHTS, dose response (AID 1347065).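 Also: cells exposed to compound for 48 hours before ATP readout.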 The note with it: CellTiter-Glo ATP luminescence.
The nature of assay [5]: JHH-DIPG-1 glioma cell viability, MIPE5.0 library, CellTiter-Glo luminescence, qHTS (AID 1347067).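 Also: cells exposed to compound for 48 hours before readout.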 To be noted: JHH-DIPG-1 glioma viability, CellTiter-Glo ATP luminescence.
Assay [6] can be described thus: SU-DIPG-XXV glioma cell viability, MIPE5.0 library, qHTS (AID 1347068; cut-off not given, nearly all actives have IC50 up to about 30 µM;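 as to IC50: cells exposed to compound for 48 hours before viability readout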). (In general: In qHTS, concentration-response curves come from the screen itself.)
A short description of assay [7]: SU-DIPG-VI glioma cell viability, MIPE4.0 library, CellTiter-Glo luminescence, qHTS (AID 1347066; cut-off not given, nearly all actives have AC50 up to about 30 µM;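 also: cells exposed to compound for 48 hours before readout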). The note with it: CellTiter-Glo ATP luminescence.
Assay [8] in a line: sensitizers of A549 cells to miR-34 induction, primary screen, imaging, A549 dox-inducible miR-34, nuclei and caspase counts (AID 1347080;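 active = compounds whose cell count with miR-34 switched on is under 0.7 times the count with it off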). To be noted: A549 miR-34 inducible, Hoechst nuclei count, 48 h.
Assay [9] is described as follows: survival rescue of mitochondrial mutant cells in low glucose, primary screen, MELAS cybrids, Rieske KO mouse fibroblasts, CellTiter-Glo (AID 1508586;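 active = mean z-score across replicates of 1.96 or higher in either the MELAS or the Rieske mutant cell line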;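 also: z relative to plate mean and SD of compound and empty wells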).
The nature of assay [10]: modifiers of HSF1 nuclear foci, imaging, Selleck Cancer Library (AID 1347162; in the data active = plate-normalised HSF1 focus index below about 0.46). The note with it: human cells, at 10 µM; SSMD: measured here: HSF1 foci SSMD mean; cell count: measured here: cell number; plate-normalised HSF1 focus index: stronger effect = lower value.
The mark [11] stands for this setting: stronger effect = lower value, cell number ratio, induced over uninduced.
The mark [12] stands for this setting: measured here: relative caspase fold change +Dox/-Dox.
Where [13] appears, read: measured here: total cells with miR-34 induction, stronger effect = lower value.
Where [14] appears, read: measured here: total cells without miR-34 induction.
The mark [15] stands for this setting: MELAS cybrid survival, CellTiter-Glo 48 h, stronger effect = higher value.
[16] abbreviates: Rieske KO mouse fibroblast survival, CellTiter-Glo 72 h.

Inconclusive results are not listed. Calls of active or inactive are those of the source. Unless noted, the limit is not given here; nearly all actives have AC50 up to about 26 µM.

In general, AC50 refers to the midpoint of the concentration-response curve, whichever way the signal moves. The term IC50 denotes the concentration that gives 50% inhibition.

Take `COc1cc(N2CCC(N3CCN(C)CC3)CC2)ccc1Nc1ncnc(Nc2ccccc2S(=O)(=O)C(C)C)n1`: the AC50 was 6610 nM (active) in assay [1]; 14800 nM (active) in [2]; 5250 nM (active) in assay [3]; 3720 nM (active) in assay [4]; 16600 nM (active) in assay [5]. Besides, in assay [6], the molecule was called inactive.
In the case of `O=c1ncn2nc(Sc3ccc(F)cc3F)ccc2c1-c1c(Cl)cccc1Cl`, the molecule was called inactive in [1], in assay [2], in assay [3], in [7], in assay [5] and in [6]. In addition, the fold change in assay [8] (setting [11]) is 0.89 (inactive); in [8] (setting [12]) it was 1.87. The cell count turned out to be 6460 in [8] (setting [13]) and 7250 in [8] (setting [14]). The z-score in assay [9] (setting [15]) was -0.528 (inactive); in [9] (setting [16]), 1.18.
For `CN[C@H]1CCc2cc(OC)c(OC)c(OC)c2-c2ccc(OC)c(=O)cc21`, the AC50 in [1] was 105 nM (active); in assay [2], 14.8 nM (active); in [3] it was 132 nM (active); in [4], 166 nM (active); in assay [5], 148 nM (active). Besides, the IC50 in assay [6] was 148 nM (active).
On to `CS(=O)(=O)Oc1ccc2c(NC(N)=O)c(C(=O)c3ccc(Cl)cc3Cl)oc2c1`, for which the molecule was classed as inactive in [1], in [3], in assay [4], in assay [5] and in [6]. In addition, the AC50 in assay [2] is 2350 nM (active).
Take `O=C(Nc1cc(Cl)cc2c1[nH]c1cnccc12)c1cccnc1`: the molecule was called inactive in [1], in [2], in [3], in [4], in assay [7] and in assay [5]. The call in [6] was inactive.
For the molecule `COCCOc1ccc2c(c1)ncn2-c1ccc2cccc(N3CCC(N)CC3)c2n1`, the AC50 in assay [1] was 11800 nM (active); in assay [2], 9350 nM (active); in assay [3] it was 9340 nM (active); in [4], 11800 nM (active). Further, the IC50 in [6] is 18600 nM (active). For the same molecule, the fold change in [8] (setting [11]) was 1.1 (inactive); in assay [8] (setting [12]), 0.953. Moreover, the values for the cell count in assay [8] (setting [13]) and in assay [8] (setting [14]) were 1460 and 1320, respectively. Moreover, the z-score was 0.564 (inactive) in [9] (setting [15]) and -2.41 in assay [9] (setting [16]).
On to `COc1cc(N2CCC(N3CCN(C)CC3)CC2)ccc1Nc1ncc(Cl)c(Nc2ccccc2S(=O)(=O)C(C)C)n1`, for which the AC50 was 372 nM (active) in assay [1]; 18700 nM (active) in assay [2]; 661 nM (active) in assay [3]; 590 nM (active) in [4]; 1050 nM (active) in assay [5]. In addition, the IC50 in assay [6] is 2350 nM (active). The SSMD in [10] was found to be 1.02. In assay [10], this molecule gave a cell count of 6520. For the same molecule, the plate-normalised HSF1 focus index in assay [10] was 1.07 (inactive).

The record behind these values is PubChem BioAssay.
